# Source: PubChem BioAssay (NCI)
# This is part of a sample that, as a whole, favours compounds with a hit. Of some 83,000 tested, about 20% had one in any assay.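 Testing used 96-well plates and a 48-hour single-concentration exposure. Example: -40 means 40% of the starting cells died.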 Activity calls are given as the source filed them. The calls were made as follows: active = growth percent below 10; inactive = the rest.
# Test system: MCF7 breast
# Assay: NCI-60 one-dose screen, 48 h (100 = growth as untreated, 0 = no growth, -100 = all killed)
# Settings: 10 µM unless noted
row,SMILES,growth
1,COc1ccc(C(=O)/C(=N/Nc2ccccc2)c2ccc(OC)cc2)cc1,95.2% (inactive)
2,Cn1c(=O)c2[nH]c(CC(=O)O)nc2n(C)c1=O,101% (inactive)
3,C=CC1=NC(C)(C)CC(C)O1 (centres undefined),93.4% (inactive)
4,O=C(Nc1ccccc1)c1ccco1,95.5% (inactive)
5,CCOC(=O)CNC,93.8% (inactive)
6,Cc1cc(Cl)cc(Cc2cc(Cl)cc(C)c2O)c1O,22.4% (inactive)
7,CC12CCC3c4ccc(O)cc4CCC3C1CCC2=O (centres undefined),128% (inactive)
8,Cc1onc(-c2ccccc2Cl)c1C(=O)Cl,89% (inactive)
9,Nc1cc(N)ncn1,99.7% (inactive)
10,ClCC(Cl)C1CCC(Cl)C(Cl)C1 (centres undefined),87.1% (inactive)
11,O=[N+]([O-])c1ccc(-c2nc(N(CCO)CCO)c3ccccc3n2)o1,0.425% (active)
12,C/C(Cc1ccccc1)=N\O,107% (inactive)
13,O=C(NCc1ccccc1)c1cccc([N+](=O)[O-])c1,97.8% (inactive)
14,OCc1cccnc1,94% (inactive)
15,Cc1onc(-c2c(F)cccc2Cl)c1-c1ncc(-c2ccc(Br)cc2)o1,20.9% (inactive)
16,CC(C)c1ncc([N+](=O)[O-])n1C,97.2% (inactive)
17,Oc1ccc(CCC2CCNc3ccccc32)cc1 (centres undefined),98.6% (inactive)
18,c1ccc2[nH]c(Cc3nc4ccccc4[nH]3)nc2c1,84.9% (inactive)

row,SMILES,growth
1,CCOC(=O)C(CCC#N)(CCC#N)C(=O)OCC,91.4% (inactive)
2,CCOC(=O)C(COS(C)(=O)=O)(COS(C)(=O)=O)C(=O)OCC,98.7% (inactive)
3,CC(C)C(C)(C)C(=O)C(C)(C)C(C)(C)C,97% (inactive)
4,CC(=O)O[C@H]1CC[C@]2(C)C3=C(C(=O)C[C@H]2C1(C)C)[C@]1(C)CC[C@H]([C@H](C)CCC(=O)O)[C@@]1(C)CC3=O,89.6% (inactive)
5,CC(=O)OCC1CCC(COC(C)=O)CC1 (centres undefined),90.9% (inactive)
6,CC(=O)NNC(=S)N/C=C/c1c(C)ccc([N+](=O)[O-])c1[N+](=O)[O-],96.2% (inactive)
7,CCOC(=O)c1c[nH][nH]c1=O,92.4% (inactive)
8,O=S(Cc1ccccc1)/C(=C/NC(=S)Nc1ccccc1)c1ccccc1 (centres undefined),102% (inactive)
9,CCOc1ccc(NC(=S)N2CCC(CCCC3CCN(C(=S)Nc4ccc(OCC)cc4)CC3)CC2)cc1,84.1% (inactive)
10,COc1ccc(C)cc1NC(=O)SC(C)C,87% [100 µM] (inactive)
11,Nc1ncnc(Nc2ccc(C(F)(F)F)cc2)n1,96.6% (inactive)
12,Cc1c(Cl)cccc1N=C=S,97.5% (inactive)
13,O=C(OC1CCCC1)c1ccccc1Cl,96.2% (inactive)
14,BrCc1cccc(C[P+](c2ccccc2)(c2ccccc2)c2ccccc2)c1,53.3% (inactive)
15,Cc1c(-c2ccc(C3CCCCC3)cc2)nc2ccc(F)cc2c1C(=O)O,27% (inactive)
16,CC(=O)NC(CCc1ccc(Cl)c(Cl)c1)c1cccc(O)c(=O)c1 (centres undefined),19.3% (inactive)
17,COc1cccc(C(=O)NNC(=O)c2cccc3ccccc23)c1,109% (inactive)
18,O=C(CCl)Nc1ccccc1SCc1cc(Cl)cc2c1OCOC2,55.6% (inactive)

# Test system: HCT-116 colon
# Assay: as above
# Settings: 10 µM unless noted
row,SMILES,growth
1,COc1ccc(C(=O)/C(=N/Nc2ccccc2)c2ccc(OC)cc2)cc1,78.5% (inactive)
2,Cn1c(=O)c2[nH]c(CC(=O)O)nc2n(C)c1=O,104% (inactive)
3,C=CC1=NC(C)(C)CC(C)O1 (centres undefined),107% (inactive)
4,O=C(Nc1ccccc1)c1ccco1,92.3% (inactive)
5,CCOC(=O)CNC,108% (inactive)
6,Cc1cc(Cl)cc(Cc2cc(Cl)cc(C)c2O)c1O,8.46% (active)
7,CC12CCC3c4ccc(O)cc4CCC3C1CCC2=O (centres undefined),95.3% (inactive)
8,Cc1onc(-c2ccccc2Cl)c1C(=O)Cl,105% (inactive)
9,Nc1cc(N)ncn1,99.1% (inactive)
10,ClCC(Cl)C1CCC(Cl)C(Cl)C1 (centres undefined),95.6% (inactive)
11,O=[N+]([O-])c1ccc(-c2nc(N(CCO)CCO)c3ccccc3n2)o1,-7.95% (active)
12,C=CCC(OC(C)=O)c1ccc(OC)c(OC)c1 (centres undefined),103% (inactive)
13,C/C(Cc1ccccc1)=N\O,101% (inactive)
14,O=C(NCc1ccccc1)c1cccc([N+](=O)[O-])c1,103% (inactive)
15,OCc1cccnc1,107% (inactive)
16,Cc1onc(-c2c(F)cccc2Cl)c1-c1ncc(-c2ccc(Br)cc2)o1,17.8% (inactive)
17,CC(C)c1ncc([N+](=O)[O-])n1C,107% (inactive)
18,Oc1ccc(CCC2CCNc3ccccc32)cc1 (centres undefined),89.3% (inactive)
19,c1ccc2[nH]c(Cc3nc4ccccc4[nH]3)nc2c1,89.8% (inactive)

row,SMILES,growth
1,CCOC(=O)C(CCC#N)(CCC#N)C(=O)OCC,97.3% (inactive)
2,CCOC(=O)C(COS(C)(=O)=O)(COS(C)(=O)=O)C(=O)OCC,104% (inactive)
3,CC(C)C(C)(C)C(=O)C(C)(C)C(C)(C)C,97.7% (inactive)
4,CC(=O)O[C@H]1CC[C@]2(C)C3=C(C(=O)C[C@H]2C1(C)C)[C@]1(C)CC[C@H]([C@H](C)CCC(=O)O)[C@@]1(C)CC3=O,99.2% (inactive)
5,CC(=O)OCC1CCC(COC(C)=O)CC1 (centres undefined),103% (inactive)
6,CC(=O)NNC(=S)N/C=C/c1c(C)ccc([N+](=O)[O-])c1[N+](=O)[O-],89.9% (inactive)
7,CCOC(=O)c1c[nH][nH]c1=O,102% (inactive)
8,O=S(Cc1ccccc1)/C(=C/NC(=S)Nc1ccccc1)c1ccccc1 (centres undefined),91.1% (inactive)
9,CCOc1ccc(NC(=S)N2CCC(CCCC3CCN(C(=S)Nc4ccc(OCC)cc4)CC3)CC2)cc1,84.5% (inactive)
10,COc1ccc(C)cc1NC(=O)SC(C)C,104% [100 µM] (inactive)
11,Nc1ncnc(Nc2ccc(C(F)(F)F)cc2)n1,95.3% (inactive)
12,Cc1c(Cl)cccc1N=C=S,95.2% (inactive)
13,O=C(OC1CCCC1)c1ccccc1Cl,98.7% (inactive)
14,BrCc1cccc(C[P+](c2ccccc2)(c2ccccc2)c2ccccc2)c1,22.2% (inactive)
15,Cc1c(-c2ccc(C3CCCCC3)cc2)nc2ccc(F)cc2c1C(=O)O,24.8% (inactive)
16,CC(=O)NC(CCc1ccc(Cl)c(Cl)c1)c1cccc(O)c(=O)c1 (centres undefined),15.9% (inactive)
17,COc1cccc(C(=O)NNC(=O)c2cccc3ccccc23)c1,108% (inactive)
18,O=C(CCl)Nc1ccccc1SCc1cc(Cl)cc2c1OCOC2,78.9% (inactive)
19,CCN(CC)c1ccc2nc3ccc(N=Nc4ccc(N(C)C)cc4)cc3[n+](-c3ccccc3)c2c1,-70.3% (active)
